Data: PubChem BioAssay AID1159580 (chemical genetic matrix, 2015)
Values joined by “and” are separate entries in the source; they are usually repeats but may differ in a detail not shown here. Equal values may be shown once. About 2,000 (36%) of roughly 5,500 compounds were called active. About 18% were inconclusive and are not listed. No stated cut-off is given here; in the data, active means normalized growth mostly below about 0.91 (no sharp cut-off); inconclusive means no clear call, values can overlap the other calls; inactive means mostly above about 0.92. This is one part of the list.

Assay: chemical genetic growth profiling, strain panel (AID 1159580);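 further: tested at 20 µM; growth read once vehicle control cultures reached saturation at 30 °C; 1 = growth at the plate median or of vehicle wells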
Details: S. cerevisiae deletion strains, growth OD

Measured: normalized growth

CCN(CCO)CCCC(C)Nc1ccnc2cc(Cl)ccc12 (configuration not stated)
inactive: locus YAL013W, strain DEP1, stronger effect = lower value 1.01 | locus YAL021C, strain ccr4, stronger effect = lower value 1.03 | locus YAL026C, strain drs2, stronger effect = lower value 1 | locus YAL030W, strain snc1, stronger effect = lower value 0.997 | locus YBL061C, strain skt5, stronger effect = lower value 1 | locus YBR009C, strain hhf1, stronger effect = lower value 1.01 | locus YBR021W, strain FUR4, stronger effect = lower value 1 | locus YBR023C, strain chs3, stronger effect = lower value 0.998 | locus YBR171W, strain sec66, stronger effect = lower value 1.01 | locus YBR229C, strain ROT2, stronger effect = lower value 0.991 | locus YBR231C, strain swc5, stronger effect = lower value 1.01 | locus YBR279W, strain paf1, stronger effect = lower value 1.01 | locus YCL011C, strain gbp2, stronger effect = lower value 1 | locus YCL016C, strain dcc1, stronger effect = lower value 1 | locus YCL029C, strain bik1, stronger effect = lower value 1.01 | locus YCL061C, strain MRC1, stronger effect = lower value 0.993 | locus YCL069W, strain vba3, stronger effect = lower value 0.998 | locus YCR088W, strain abp1, stronger effect = lower value 0.997 | locus YDL005C, strain med2, stronger effect = lower value 0.994 | locus YDL035C, strain GPR1, stronger effect = lower value 1.02 | locus YDL040C, strain nat1, stronger effect = lower value 0.999 | locus YDL074C, strain BRE1, stronger effect = lower value 1.01 | locus YDL101C, strain DUN1, stronger effect = lower value 1.02 | locus YDL134C, strain PPH21, stronger effect = lower value 1 | locus YDL185W, strain tfp1, stronger effect = lower value 1.01 | locus YDL192W, strain arf1, stronger effect = lower value 1.01 | locus YDR001C, strain nth1, stronger effect = lower value 1 | locus YDR069C, strain doa4, stronger effect = lower value 1.01 | locus YDR101C, strain arx1, stronger effect = lower value 1.02 | locus YDR137W, strain rgp1, stronger effect = lower value 0.978 | locus YDR150W, strain NUM1, stronger effect = lower value 1.01 | locus YDR159W, strain sac3, stronger effect = lower value 0.999 | locus YDR162C, strain NBP2, stronger effect = lower value 1.01 | locus YDR195W, strain ref2 1 | locus YDR297W, strain sur2, stronger effect = lower value 1.01 | locus YDR318W, strain mcm21, stronger effect = lower value 1.03 | locus YDR334W, strain swr1, stronger effect = lower value 1.01 | locus YDR335W, strain msn5, stronger effect = lower value 0.999 | locus YDR388W, stronger effect = lower value 1.01 | locus YDR392W, strain spt3, stronger effect = lower value 1.03 | locus YDR502C, strain sam2, stronger effect = lower value 1.02 | locus YEL003W, strain gim4, stronger effect = lower value 1 | locus YEL037C, strain rad23, stronger effect = lower value 1.01 | locus YEL061C, strain CIN8 (second series), stronger effect = lower value 1.01 | locus YEL061C, strain CIN8, stronger effect = lower value 1.01 | locus YER015W, strain faa2, stronger effect = lower value 1.01 | locus YER016W, strain bim1, stronger effect = lower value 1 | locus YER110C, stronger effect = lower value 1.01 | locus YER111C, strain swi4, stronger effect = lower value 1 | locus YER155C, strain BEM2 (second series), stronger effect = lower value 1 | locus YER155C, strain BEM2, stronger effect = lower value 1.01 | locus YER167W, strain BCK2, stronger effect = lower value 1.01 | locus YFR010W, strain ubp6, stronger effect = lower value 1.01 | locus YGL078C, strain dbp3, stronger effect = lower value 1.02 | locus YGL086W, strain mad1, stronger effect = lower value 1.02 | locus YGL167C, strain pmr1, stronger effect = lower value 0.994 | locus YGL173C, strain kem1, stronger effect = lower value 0.996 | locus YGL227W, strain vid30, stronger effect = lower value 0.997 | locus YGL240W, strain doc1, stronger effect = lower value 1.01 | locus YGL248W, strain PDE1, stronger effect = lower value 0.993 | locus YGL253W, strain hxk2, stronger effect = lower value 0.999 | locus YGR078C, strain PAC10, stronger effect = lower value 1.03 | locus YGR135W, strain pre9, stronger effect = lower value 1.01 | locus YGR229C, strain SMI1, stronger effect = lower value 1.03 | locus YGR252W, strain gcn5, stronger effect = lower value 1.21 | locus YHR013C, strain ard1, stronger effect = lower value 1 | locus YHR027C, strain rpn1, stronger effect = lower value 0.988 | locus YHR030C, strain SLT2, stronger effect = lower value 1.01 and 0.985 | locus YHR079C, strain IRE1 (second series), stronger effect = lower value 1.01 | locus YHR079C, strain IRE1, stronger effect = lower value 0.99 | locus YHR094C, strain hxt1, stronger effect = lower value 1.01 | locus YHR129C, strain ARP1, stronger effect = lower value 1.01 | locus YHR142W, strain chs7, stronger effect = lower value 1 | locus YHR200W, strain rpn10, stronger effect = lower value 1.02 | locus YIL066C, strain RNR3, stronger effect = lower value 1.03 | locus YIL073C, strain SPO22, stronger effect = lower value 1.05 | locus YIL125W, strain kgd1, stronger effect = lower value 1 | locus YIR030C, strain dcg1, stronger effect = lower value 1.01 | locus YJL092W, strain hpr5, stronger effect = lower value 0.998 | locus YJL095W, strain BCK1 (second series), stronger effect = lower value 0.995 | locus YJL095W, strain BCK1, stronger effect = lower value 1.01 | locus YJL115W, strain asf1, stronger effect = lower value 1.01 | locus YJL129C, strain trk1, stronger effect = lower value 0.991 | locus YJL134W, strain LCB3, stronger effect = lower value 1.01 | locus YJL154C, strain vps35, stronger effect = lower value 1.01 | locus YJL164C, strain tpk1, stronger effect = lower value 1 | locus YJL166W, strain qcr8, stronger effect = lower value 1 | locus YJL168C, strain set2, stronger effect = lower value 1.01 | locus YJL187C, strain SWE1 (second series), stronger effect = lower value 1.02 | locus YJL187C, strain SWE1, stronger effect = lower value 0.999 | locus YJR043C, strain POL32, stronger effect = lower value 1.04 | locus YJR066W, strain TOR1, stronger effect = lower value 0.961
